High-throughput results from PubChem.
The entries come from a sample that favours hits as a whole.
ST2 inh: inhibitors of human ST2 (IL1RL1) binding to IL-33; Q01638; AlphaLISA ST2-Fc/biotin-IL-33 interaction, 1 h; inhibition, % for hits at 17 µM; 78,000 compounds, 2.3% hits; AID 1259354; in the data active means inhibition above about 30%
Target sequence (Q01638 whole entry, looked up): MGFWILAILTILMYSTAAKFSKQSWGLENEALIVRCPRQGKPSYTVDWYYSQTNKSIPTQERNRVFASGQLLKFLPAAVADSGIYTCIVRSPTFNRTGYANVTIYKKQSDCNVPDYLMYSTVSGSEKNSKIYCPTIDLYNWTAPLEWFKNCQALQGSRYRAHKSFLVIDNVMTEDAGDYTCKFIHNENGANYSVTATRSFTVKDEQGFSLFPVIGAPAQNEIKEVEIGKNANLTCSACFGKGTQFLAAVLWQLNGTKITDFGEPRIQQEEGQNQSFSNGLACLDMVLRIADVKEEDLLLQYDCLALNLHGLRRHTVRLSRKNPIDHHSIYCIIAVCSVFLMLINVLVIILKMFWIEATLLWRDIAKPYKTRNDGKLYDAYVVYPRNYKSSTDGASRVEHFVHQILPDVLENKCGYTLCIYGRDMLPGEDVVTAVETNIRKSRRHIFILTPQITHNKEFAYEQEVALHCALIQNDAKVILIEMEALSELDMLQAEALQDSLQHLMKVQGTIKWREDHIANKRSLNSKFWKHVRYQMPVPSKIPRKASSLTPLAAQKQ
* = called active by the depositor; i = inactive; ! = repeats disagree.

SMILES	ST2 inh
Cc1ccc(-c2cn(-c3cc(C)ccc3C)c(=O)[nH]2)cc1	i
O=C(Cc1cccs1)N1CCc2c(c(C(=O)N3CCOCC3)nn2CCCc2ccccc2)C1	i
Cc1cc(C)nc(SCCN2CCCC2)n1	i
CCC1CCCCN1S(=O)(=O)c1ccc2[nH]c(=O)cc(C(=O)NC3CCCC3)c2c1 (stereo not drawn)	i
O=c1oc2ccc(Br)cc2cc1-c1csc(-c2cc3ccccc3oc2=O)n1	i
O=c1cc[nH]c2ccc([N+](=O)[O-])cc12	i
Cc1ccc(NC(=O)C(c2ccccc2)c2ccccc2)c([N+](=O)[O-])c1	41.0%*
O=c1c(Cl)c(N2CCCCCC2)cnn1-c1ccccc1	i
O=C(CSc1nc2c([nH]c3ccccc32)c(=O)n1-c1ccc(Cl)cc1)Nc1nccs1	31.0%*
Cc1ccc2nc(NC(=O)CSc3nc4c([nH]c5ccccc54)c(=O)n3C)sc2c1	i
COC(=O)c1cc(C[C@H]2CNCC[C@H]2CC(=O)O)no1	77.0%*
O=C(c1sc2cc([N+](=O)[O-])ccc2c1Cl)N1CCOCC1	i
CC(=O)N1CCn2c3c(c4cc(C5CCCCC5)ccc42)CCCC31 (stereo not drawn)	i
Cc1cccc(C(=O)n2nc(C)c(Sc3ccc([N+](=O)[O-])cc3)c2C)c1	30.0%*
CC1CC(=O)Nc2c(Br)cc(Br)cc2N1 (stereo not drawn)	i
Cc1ccc(NC2=CC(=NS(=O)(=O)c3ccc(F)cc3)c3ccccc3C2=O)cc1	69.0%*
CC1CC(C)CN(S(=O)(=O)c2ccc(Cl)cc2)C1 (stereo not drawn)	i
CC1=C(C(N)=O)C(c2ccccc2)n2nc(SCc3ccccc3)nc2N1 (stereo not drawn)	i
O=[N+]([O-])c1cc(N=Cc2nc(-c3ccccc3F)oc2O)ccc1Cl	i
c1ccc2c(-c3cc(NC4CCNCC4)nc4[nH]ccc34)n[nH]c2c1	46.0%*
COc1ccc(-c2c3c(=O)n(C)c(=O)n(C)c3cn2Cc2ccccc2)cc1	i
Cc1c(N=Cc2ccccc2O)c(=O)n(-c2ccccc2)n1C	i
CC(=O)NC(=O)c1cc2cc(Br)ccc2oc1=Nc1cccc(F)c1	i
O=C(C[C@@H]1O[C@H](CNC(=O)Nc2ccc(F)cc2F)[C@@H](O)[C@H]1O)NCc1ccccc1	i
CC1=C[C@@H](CN2CCC[C@H]2CO)[C@H](C(C)C)C[C@H]1Cc1nnc(-c2ccncc2)o1	i
SMILES	ST2 inh
O=C(NC1CCCCC1)c1ccc(Cl)cc1	i
O=[N+]([O-])c1ccc(-c2nc(NC3CCCCC3)c3ccccc3n2)cc1	i
C=CC(C)(O)CC1C(C)(O)CCC2C(C)(C)CCCC21C (stereo not drawn)	i
O=c1[nH]c2ccsc2c(=O)n1-c1cc(F)ccc1F	i
CC(=O)c1cccc(NC(=O)C(Cc2ccccc2)N2C(=O)c3ccccc3C2=O)c1 (stereo not drawn)	i
CCOC(=O)c1sc(=Nc2ccc(C)cc2)n(CCN2CCOCC2)c1C	i
CCOC(=O)C1(Cc2ccccc2Cl)CCN(C(=O)c2cccs2)CC1	i
Cc1ccc(Nc2cc(C)nc(Nc3ccc(NC(=O)C(C)(C)C)cc3)n2)cc1	33.0%*
COc1ccc(C2CC(=O)C3=C(C2)Nc2ccccc2NC3c2ccc(C)o2)cc1 (stereo not drawn)	i
Cc1ccccc1CN1CCN(CCOCCO)CC1	i
Cc1ccc(C(=O)Nc2ncc(S(=O)(=O)c3ccc([N+](=O)[O-])cc3)s2)cc1C	i
O=C(Nc1cccc(-c2nc3ncccc3o2)c1)c1ccc(OCc2ccccc2)cc1	33.0%*
Cc1[nH]c2ccc([N+](=O)[O-])cc2c1CCN1C(=O)OC(C)(C)C1(C)O (stereo not drawn)	i
COc1cccc(NC(=O)c2ccccc2-c2ccccc2C(=O)O)c1	i
CN1CCN([C@H]2[C@@H]3OC[C@@H](O3)[C@@H](NC(=O)Nc3ccccc3)[C@@H]2O)CC1	35.0%*
COC(=O)[C@@H]1Cc2ncn(Cc3ccc(Cl)cc3)c2CN1S(C)(=O)=O	i
CCOC(=O)c1sc(=NC(=O)c2nc3ccccc3s2)n(C)c1C	i
O=C(C1CCN(Cc2ccco2)CC1)N1CCC(O)(c2ccccc2)C1 (stereo not drawn)	i
Cc1ccccc1N1CCN(C(=O)c2ccc(OC3CCN(C(=O)C4CC4)CC3)cc2)CC1	i
COC(=O)c1ccc(Nc2nnc(Cc3ccc(OC)cc3)c(=O)[nH]2)cc1	i
O=C(CCS(=O)(=O)c1cccs1)Nc1ccc(C(=O)NC2CCCCC2)cc1	i
COCCNC(=S)N[C@H]1C[C@H]2C(=O)NC[C@@H](CCC(=O)N3CCN(c4ccccn4)CC3)N2C1	i
CCCNC(=O)c1nn2c(c1Cl)NC(c1ccc(OC)cc1)CC2C(F)(F)F (stereo not drawn)	i
COc1ccc2nc(NC(=O)Cc3c(C(=O)O)[nH]c4ccc(Cl)cc34)sc2c1	i
O=c1/c(=C/c2ccco2)sc2n1CN(c1ccc([N+](=O)[O-])cc1)CN=2	i
SMILES	ST2 inh
CC(C)N1CCC(NCc2cccnc2N(C)Cc2ccccc2)CC1	i
O=C(O)CN1CC2([N+](=O)[O-])CC=C(Br)C([N+](=O)[O-])(C1)C2 (stereo not drawn)	i
Cc1nc(N2CCOCC2)nc(Nc2ccc(F)cc2F)c1[N+](=O)[O-]	i
CCCSc1ncc(CN2CCCn3cncc3C2)cn1	i
N#Cc1ccccc1-c1nc2c3c(c(N)ccc3n1)C(=O)c1ccccc1-2	42.0%*
Nc1ccc2nc3c(=O)[nH]c(=O)[nH]c3nc2c1	53.0%*
CN(C)c1ccc(NC(=O)c2ccc(Cl)cc2)cc1	i
COc1ccc(-c2cc(C(=O)Nc3sc4c(c3C(N)=O)CCC(C)C4)no2)cc1OC (stereo not drawn)	i
Cc1ccc(Nc2cc(C)nc(Nc3ccc(NC(=O)c4ccc(Br)o4)cc3)n2)cc1	i
O[C@H]1[C@H](NCc2ccc(OC(F)(F)F)cc2)[C@H]2CO[C@H](O2)[C@@H]1N1CCOCC1	64.0%*
COC(=O)[C@@H]1Cc2ncn(Cc3ccc(OC)cc3)c2CN1Cc1cccc(C#N)c1	41.0%*
CCOc1ccc(NC(=O)c2sc3ncn(CC(=O)N(CC)CC)c(=O)c3c2C)cc1	i
O=C(Cn1cnc2c(cnn2-c2ccc(Cl)cc2)c1=O)NC1CCCC1	i
CC(=O)N1c2ccccc2NC2=C(C(=O)CCC2)C1c1ccc(Cl)c(Cl)c1 (stereo not drawn)	i
Cc1ccccc1Nc1c(-c2cccc(Br)c2)nc2cnccn12	i
COCc1nc(NCC2CCS(=O)(=O)C2)c2cnn(C)c2n1 (stereo not drawn)	i
Cc1ccc2c(c1)c1c(n2CCC#N)C(=O)CCC1	i
Cc1ccc(CNC(=O)c2ccc(N)cc2)cc1C	i
O=C1C=C(/C=C/c2ccccc2)C[C@H](c2ccccc2)[C@H]1n1nnc([N+](=O)[O-])n1	58.0%*
CCOC(=O)c1oc2ccccc2c1NC(=O)c1c(-c2ccccc2Cl)noc1C	i
COc1cc(-c2oc(-c3ccc(O)c(OC)c3)c(C)c2C)ccc1O	i
Cc1cccc(-n2nc3c(c2NC(=O)c2cc4ccccc4oc2=O)CS(=O)C3)c1C (stereo not drawn)	i
N=C1S/C(=C\c2ccccc2F)C(=O)N1c1ccc2c(c1)OCO2	i
